Screens as filed in PubChem.
PrP 5UTR inh – suppresses PrP 5' UTR mRNA reporter expression; cell-based PrP 5' UTR mRNA reporter, plate reader; inhibition, % (concentration not given with the values); actives 0.35% (n = 340,000); AID 488862; in the data active = inhibition above about 52%; note: 0 = median of the neutral control wells
PfHsp40 yeast – rescue of PfHsp40-mediated yeast toxicity; S. cerevisiae expressing PfHsp40, growth rescue, ATP luminescence; growth rescue, % at 12.5 µM; actives 0.68% (n = 340,000); in the data active = growth rescue above about 28%, passing the limit was not always enough;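 note: yeast W303a lacking pdr1 and pdr3 grown in galactose medium; growth measured after three days at 30 °C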
PrPC TRFRET – inhibitors of human cell surface prion protein PrPC; TR-FRET read-out; inhibition, % at 13.8 µM; actives 0.43% (n = 370,000); in the data active = inhibition above about 24%; note: 0% = median of the test wells and 100% = reference compound wells
SSB-PriA inh – blocks PriA binding to SSB C-terminal tail. inhibition, % at 33 µM. actives 0.6% (n = 430,000). AlphaScreen SSBct-PriA binding, biotinylated peptide; in the data active = inhibition mostly above about 37%, no sharp cut-off; inactive = mostly below about 20%;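 note: plate controls were negative control peptide for no effect and reference peptide for full effect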
Yp Topo-I inh – blocks Yersinia pestis topoisomerase I activity; Y. pestis Topo-I cleavage product accumulation, plate reader; activity, % at 10 µM; actives 0.064% (n = 360,000); AID 504884; in the data active = activity above about 50%, passing the limit was not always enough
BJeLR viability – BJeLR cell viability loss. BJeLR (HRASV12) viability, CellTiter-Glo ATP luminescence, 48 h. actives 0.17% (n = 300,000). inhibition, % (concentration not given with the values); in the data active = inhibition above about 50%
PrPC TRFRET cf – confirmation of inhibitors of cell surface human prion protein | cell surface PrPC level, TR-FRET | inhibition, % at 13.8 µM | actives 65% (n = 1,500) | AID 743200 | shares compounds with PrPC TRFRET; in the data active = inhibition above about 25%
LD9 tox – counter-screen for PrPc inhibitors: cytotoxicity in LD9 cells. shares compounds with PrPC TRFRET. luminescence viability. inhibition, % at 13.8 µM. actives 29% (n = 1,500). AID 743201; in the data active = inhibition above about 9.5%
* marks the source's active call; other numbers are inactive results; x = no result shown; ! = a repeat was not active. The list is not random: actives were taken first. Their share in the collection is about 1.7%.

SMILES	PrP 5UTR inh	PfHsp40 yeast	PrPC TRFRET	SSB-PriA inh	Yp Topo-I inh	BJeLR viability	PrPC TRFRET cf	LD9 tox
O=C(/C=C/c1ccc(Cl)cc1)N1CCN(c2c(Cl)cccc2[N+](=O)[O-])CC1	-18	3	6	30	32	5	x	x
Cc1ccc(C(C)C)c(OCc2ccc(C(=O)N/N=C/c3ccc(O)c(O)c3)cc2)c1	3	0	28*	x	-7	-8	41*	11*
COc1ccc(OC)c(S(=O)(=O)Nc2cccc(C)n2)c1	x	x	x	-11	x	x	x	x
Nc1nc(-c2cccs2)c(-c2cccs2)s1	-9	-1	25*	12	-5	-1	20	-1
Cc1nnc(CNC(=O)c2cnn(-c3ccccc3)n2)o1	x	x	x	-12	x	x	x	x
N#CCc1ccc(NC(=O)Nc2cccc(Cl)c2)cc1	-46	1	31*	4	-6	5	33*	5
COC/C=C/C1=CC(=O)C[C@H](c2ccc3c(c2)OCO3)C1	6	4	8	7	8	x	x	x
CCc1cccc(CC)c1NC(=O)Cn1c(=O)n(Cc2cccs2)c(=O)c2ncccc21	x	x	x	-14	x	x	x	x
CCOc1ccc(S(=O)(=O)n2cc(-c3ccc(F)cc3)c(N)n2)cc1	-18	2	4	-3	11	11	x	x
CCSc1nnc(NC(=O)CSc2nnc(CNC(=O)c3ccccc3)n2-c2cccc(C(F)(F)F)c2)s1	x	x	x	-1	x	x	x	x
Cc1ccc(C(=O)Nc2cccc(C(=O)NCc3ccco3)c2)cc1	-53	-1	39*	2	-5	3	22	17*
O=C(c1ccco1)N1CC(Oc2nccs2)C1	x	x	x	10	x	x	x	x
O=C(COc1ccc(Cl)cc1)Nc1ccc2c(c1)CN(C(=O)c1cccs1)CC2	x	x	x	-6	x	x	x	x
c1ccc2c(c1)nc(N1CCOCC1)c1nncn12	-3	0	104*	-16	1	-2	2	-3
O=C(Cc1ccc(-n2c(=O)c3ccccc3n(Cc3ccccc3F)c2=O)cc1)NCC1CCCO1 (stereo not given)	-23	-2	67*	1	16	-1	4	-4
COc1ccc(/C=C/C(=O)Nc2ccc(-n3nncc3-c3ccc(OC)c(OC)c3)cc2)cc1OC	2	0	25*	0	7	1	28*	9.9*
CCc1ccc(OC)c(S(=O)(=O)Nc2ccc(Cc3ccncc3)cc2)c1	-27	1	42*	6	10	23	30*	8
O=C(NCc1ccco1)c1cccc(NC(=O)c2ccccc2)c1	-23	-1	27*	-9	7	-3	28*	9
CC(C)OC(=O)CSc1nc(Cc2cccs2)nc2ccccc12	-5	2	37*	-4	28	-1	23	-3
CS(=O)(=O)NCC#CCOc1cccc(C(F)(F)F)c1	x	x	x	-27	x	x	x	x
COc1ccc(CCNC(=O)c2csc(NS(=O)(=O)c3ccccc3)n2)cc1OC	x	x	x	-4	x	x	x	x
Cc1ccc(C(=O)N/C(=C\c2ccc3c(c2)OCO3)C(=O)N2CCOCC2)cc1	-27	0	-5	-16	9	-7	x	x
NC(=O)c1cc(NC(=O)c2ccc(NS(=O)(=O)c3cccs3)cc2)cc(C(N)=O)c1	-9	0	33*	4	0	-1	35*	4
Cc1ccccc1OCCC(=O)Nc1ccc2c(C)cc(=O)oc2c1	-29	-1	38*	-8	1	-5	27*	-1
Cc1cc(-c2ccccc2)n2ncnc2n1	-17	-1	28*	-14	4	-4	-3	-7
SMILES	PrP 5UTR inh	PfHsp40 yeast	PrPC TRFRET	SSB-PriA inh	Yp Topo-I inh	BJeLR viability	PrPC TRFRET cf	LD9 tox
Cc1cc(C)nc(NS(=O)(=O)c2ccc(N=Nc3c(C)[nH][nH]c3=O)cc2)n1	x	x	x	-1	x	x	x	x
COc1ccc(S(=O)(=O)Nc2ccc(Cc3ccncc3)cc2)cc1OC	4	1	11	5	9	12	x	x
CCCCCCCCN1C(=O)[C@@H](CC(=O)N2CCCC2)C[C@@]2(C(=O)OC)C1=C[C@H](C(C)C)O[C@@H]2C1CC1	x	x	30*	x	x	x	36*	-3
O=C(CCN1CCOCC1)NN=Cc1cc(Br)cc(Br)c1O	x	x	x	25	x	x	x	x
Oc1ccc(CN2CCc3ccccc3C2)c2cccnc12	17	-2	27*	101*	6	13	35*	28*
Cc1cc2cc(CNC(=O)c3ccc4c(c3)OCO4)ccc2n1C	-1	1	53*	39*!	-7	13	10	-1
O=C(C1COc2ccccc2O1)N(CCCn1ccnc1)c1nc2ccc(F)cc2s1 (stereo not given)	x	x	x	69	x	x	x	x
Cc1ccc(Cn2ccc(-c3cnc(-c4ccccc4)s3)n2)cc1	-78	-1	-3	-20	42	4	x	x
CC(=O)N1CCc2cc(Br)cc(S(=O)(=O)N3CCN(c4ccccn4)CC3)c21	-11	0	0	-7	36	-6	x	x
NC(=S)N/N=C1\CC(n2nnn(-c3cccc(Cl)c3)c2=S)C2COC1O2 (stereo not given)	-26	1	28*	x	0	-16	42*	-4
CCc1nc(SCC(=O)Nc2nc3c(s2)CCCC3)c2ccccc2n1	-8	0	30*	-12	-2	-1	72*	-9
